From PubChem BioAssay (Tox21)
Inconclusive results are not listed. Active and inactive are the calls of the source. Unless noted, the call rests on the fitted dose curve; in most records, active means well fitted curve in the direction sought with a large enough effect in the repeat runs; inconclusive means weak or mixed curves; inactive means no such curve, though single readings can be large; an effect the other way counts as inactive or inconclusive.

Experiments:
[1] = qHTS assay to identify small molecule agonists of the peroxisome proliferator-activated receptor delta (PPARd) signaling pathway - cell viability counter screen (AID 743211); further: on the % scale 0 is the no-effect control and ±100 the full control effect; nearly all actives have a fitted effect of over 55% in size
Outline: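 Multiplexed format: after the 2 h room-temperature LiveBLAzer B/G FRET step, CellTiter-Glo was added to the same wells. Luminescence after 30 min gave cell viability; compound exposure was 17 h at 37C.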

[2] = target: Peroxisome proliferator-activated receptor delta (Homo sapiens) (UniProt Q03181); experiment: qHTS assay to identify small molecule agonists of the peroxisome proliferator-activated receptor delta (PPARd) signaling pathway (AID 743212; calls by dose curve; further: on the % scale 0 is the no-effect control and ±100 the full control effect)
Outline: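 Beta-lactamase reporter readout: a ratiometric FRET signal from the LiveBLAzer substrate after 2 h at room temperature. Compound exposure at 37 °C in PPARδ-bla HEK293H cells driven by an upstream activator sequence.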

[3] = qHTS assay to identify small molecule antagonists of the peroxisome proliferator-activated receptor delta (PPARd) signaling pathway - cell viability counter screen (AID 743213); further: on the % scale 0 is the no-effect control and ±100 the full control effect; nearly all actives have a fitted effect of over 50% in size
Outline: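 In this counter screen, HEK293H cells carrying a UAS-beta-lactamase reporter are co-treated with test compounds and 300 nM L165041 (final) for 17 h at 37 C; cell viability is quantified by CellTiter-Glo luminescence.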

[4] = target: Peroxisome proliferator-activated receptor delta (Homo sapiens) (UniProt Q03181); experiment: qHTS assay to identify small molecule antagonists of the peroxisome proliferator-activated receptor delta (PPARd) signaling pathway (AID 743215; active means well fitted inhibition curve with a large enough effect in the signal ratio in the repeat runs, not every such curve was filed as active; the % refers to the signal ratio;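 further: cells stimulated with agonist L165041 at 300 nM final during compound exposure; series mostly up to about 62 µM; on the % scale 0 is the no-effect control and ±100 the full control effect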)
Outline: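 HEK293H GeneBLAzer PPARd UAS-bla reporter cells; cpd + L165041 300 nM final, 17 h 37 C; LiveBLAzer B/G FRET substrate 2 h RT; fluorescence intensity read-out. Antagonist mode.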

[5] = qHTS assay to identify small molecule antagonists of the farnesoid-X-receptor (FXR) signaling pathway - cell viability counter screen (AID 743221; active means well fitted cell-killing curve with a large enough effect in the repeat runs, not every such curve was filed as active; further: on the % scale 0 is the no-effect control and ±100 the full control effect; nearly all actives have a fitted effect of over 50% in size)
Outline: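 CellTiter-Glo, 30 min RT, luminescence; same wells as the LiveBLAzer FRET read. Cells: FXR-UAS-bla HEK 293T. Treatment: compound with chenodeoxycholic acid 50 uM final, 16 h at 37 C.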

[6] = target: Vitamin D3 receptor (Homo sapiens) (UniProt P11473); experiment: qHTS assay to identify small molecule agonists of the vitamin D receptor (VDR) signaling pathway (AID 743222; calls by dose curve; further: on the % scale 0 is the no-effect control and ±100 the full control effect)
Outline: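 Beta-lactamase reporter readout (LiveBLAzer B/G FRET, 2 h RT) in VDR-bla cells after 16 h compound treatment at 37C, 5% CO2; cells pre-incubated 4 h before pin transfer of DMSO solutions.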

[7] = qHTS assay to identify small molecule agonists of the vitamin D receptor (VDR) signaling pathway - cell viability counter screen (AID 743224); further: nearly all actives have a fitted effect of over 50% in size; further: potency means the concentration at half of the fitted maximal effect
Outline: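 Cytotoxicity counter screen: VDR-bla cells, 16 h compound exposure at 37C, 5% CO2; CellTiter-Glo luminescence, 30 min RT, same wells as bla read.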

[8] = qHTS assay to identify small molecule antagonists of the vitamin D receptor (VDR) signaling pathway - cell viability counter screen (AID 743225); further: on the % scale 0 is the no-effect control and ±100 the full control effect; nearly all actives have a fitted effect of over 50% in size
Outline: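 Cytotoxicity toward the VDR-bla HEK 293T line was scored by ATP-based CellTiter-Glo luminescence, read in the wells already used for the beta-lactamase readout after 16 h compound treatment under 3 nM 1-alpha,25-dihydroxyvitamin D3 stimulation.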

[9] = qHTS assay to identify small molecule agonists of the NFkB signaling pathway - cell viability counter screen (AID 1159515; calls by dose curve; further: nearly all actives have a fitted effect of over 55% in size; further: potency means the concentration at half of the fitted maximal effect)
Outline: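 ME-180 NFkB-bla cells, 2,000/well; overnight attach; compound 5 hr, 37 C/5% CO2; LiveBLAzer substrate 1.5 hr RT; then CellTiter-Glo in same wells, 30 min RT, luminescence read.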

[10] = qHTS assay to identify small molecule agonists of the endoplasmic reticulum stress response signaling pathway (AID 1159516; active means well fitted activation curve with a large enough effect in the signal ratio in the repeat runs, not every such curve was filed as active; the % refers to the signal ratio; further: on the % scale 0 is the no-effect control and ±100 the full control effect)
Outline: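 HeLa ESRE-bla reporter line; cpd 5 h, 37 C/5% CO2; LiveBLAzer B/G FRET substrate 2 h RT; ex 405, em 460/530 nm.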

[11] = qHTS assay to identify small molecule antagonists of the retinoid-related orphan receptor gamma (ROR-gamma) signaling pathway - cell viability counter screen (AID 1159520); further: nearly all actives have a fitted effect of over 50% in size; further: potency means the concentration at half of the fitted maximal effect
Outline: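 Cytotoxicity was read from cellular ATP (CellTiter-Glo luminescence) after 16 hr at 37 C with 1 uM doxycycline induction. The inducer was added 2 hr after compound transfer to Tet-on ROR gamma CHO cells.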

[12] = target: Nuclear receptor ROR-gamma (Homo sapiens) (UniProt P51449); experiment: qHTS assay to identify small molecule antagonists of the retinoid-related orphan receptor gamma (ROR-gamma) signaling pathway (AID 1159521; further: nearly all actives have a fitted effect of over 50% in size; further: potency means the concentration at half of the fitted maximal effect)
Outline: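 Readout: ONE-Glo luciferase luminescence, 30 min at room temperature. System: Tet-on RORγ CHO, RORE-LUC. Sequence: compound 2 h, doxycycline 1 uM final, 16 h at 37 C.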

[13] = qHTS assay to identify small molecule agonists of the AP-1 signaling pathway - cell viability counter screen (AID 1159525; calls by dose curve; further: nearly all actives have a fitted effect of over 55% in size; further: potency means the concentration at half of the fitted maximal effect)
Outline: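 Intracellular ATP by Cell Titer Glo luminescence (30 min, RT) in the same ME-180 AP-1-bla wells after the 5 h compound exposure at 37 °C. Normalised to tetra n-octyl ammonium bromide and DMSO controls.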

[14] = target: Bile acid receptor (Homo sapiens) (UniProt Q96RI1); experiment: qHTS assay to identify small molecule antagonists of the farnesoid-X-receptor (FXR) signaling pathway (AID 743217; active means well fitted inhibition curve with a large enough effect in the signal ratio in the repeat runs, not every such curve was filed as active; the % refers to the signal ratio; further: on the % scale 0 is the no-effect control and ±100 the full control effect)
Outline: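 Read-out: beta-lactamase FRET fluorescence (LiveBLAzer B/G substrate, 2 h, room temperature) in GeneBLAzer FXR-UAS-bla HEK 293T cells. Compounds were co-dosed with 50 uM chenodeoxycholic acid (final) and incubated 16 h at 37 °C.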

[15] = qHTS assay to identify small molecule agonists of the farnesoid-X-receptor (FXR) signaling pathway - cell viability counter screen (AID 743218); further: on the % scale 0 is the no-effect control and ±100 the full control effect; nearly all actives have a fitted effect of over 45% in size
Outline: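 Luminescence from CellTiter-Glo, read after 30 min at RT, reports viability of GeneBLAzer FXR-UAS-bla HEK 293T cells treated 16 h with compounds in the wells used for the beta-lactamase reporter.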

[16] = target: Vitamin D3 receptor (Homo sapiens) (UniProt P11473); experiment: qHTS assay to identify small molecule antagonists of the vitamin D receptor (VDR) signaling pathway (AID 743223; active means well fitted inhibition curve with a large enough effect in the signal ratio in the repeat runs, not every such curve was filed as active; the % refers to the signal ratio; further: on the % scale 0 is the no-effect control and ±100 the full control effect)
Outline: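 After VDR-bla cells are plated and left 4 h at 37C, DMSO-dissolved compounds and 3 nM (final) calcitriol agonist are added. Incubation continues 16 h at 37C; FRET beta-lactamase substrate then develops 2 h at room temperature.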

[17] = qHTS assay to identify small molecule agonists of the AP-1 signaling pathway (AID 1159526; calls by dose curve; further: on the % scale 0 is the no-effect control and ±100 the full control effect)
[18] = target: Retinoic acid receptor RXR-alpha (Homo sapiens) (UniProt P19793); experiment: qHTS assay to identify small molecule agonists of the RXR signaling pathway (AID 1159527; calls by dose curve; further: on the % scale 0 is the no-effect control and ±100 the full control effect; nearly all actives have a fitted effect of over 35% in size)
Outline: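 Reporter activation is measured as beta-lactamase activity via FRET substrate cleavage (emission 460/530 nm) in HEK 293T cells expressing an RXR-alpha-driven bla construct, following 16 hr compound exposure at 37 C.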

[19] = target: Bile acid receptor (Homo sapiens) (UniProt Q96RI1); experiment: qHTS assay to identify small molecule agonists of the farnesoid-X-receptor (FXR) signaling pathway (AID 743220; active means well fitted activation curve with a large enough effect in the signal ratio in the repeat runs, not every such curve was filed as active; the % refers to the signal ratio; further: on the % scale 0 is the no-effect control and ±100 the full control effect)
Outline: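 FXR-UAS-bla HEK 293T cells carrying a UAS-driven beta-lactamase reporter were plated for 5 h at 37C/5% CO2, then exposed to DMSO-dissolved Tox21 10K compounds for 16 h at 37C. A LiveBLAzer B/G FRET substrate was loaded for 2 h at room temperature before fluorescence reading.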

Chain of Retinoic acid receptor RXR-alpha (Homo sapiens) (P19793 whole entry, looked up): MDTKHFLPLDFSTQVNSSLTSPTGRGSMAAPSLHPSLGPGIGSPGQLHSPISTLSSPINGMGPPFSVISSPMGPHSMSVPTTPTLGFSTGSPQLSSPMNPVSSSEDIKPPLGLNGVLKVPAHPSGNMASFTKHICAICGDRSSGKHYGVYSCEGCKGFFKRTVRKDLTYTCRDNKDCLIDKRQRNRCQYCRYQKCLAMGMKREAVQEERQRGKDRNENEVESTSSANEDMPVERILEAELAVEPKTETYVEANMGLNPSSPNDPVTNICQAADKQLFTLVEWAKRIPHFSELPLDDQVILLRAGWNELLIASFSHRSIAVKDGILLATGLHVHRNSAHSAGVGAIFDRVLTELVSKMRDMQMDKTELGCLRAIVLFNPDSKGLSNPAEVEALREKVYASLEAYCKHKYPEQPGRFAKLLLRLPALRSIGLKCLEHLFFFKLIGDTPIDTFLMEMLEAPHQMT
Chain of Bile acid receptor (Homo sapiens) (Q96RI1 whole entry, looked up): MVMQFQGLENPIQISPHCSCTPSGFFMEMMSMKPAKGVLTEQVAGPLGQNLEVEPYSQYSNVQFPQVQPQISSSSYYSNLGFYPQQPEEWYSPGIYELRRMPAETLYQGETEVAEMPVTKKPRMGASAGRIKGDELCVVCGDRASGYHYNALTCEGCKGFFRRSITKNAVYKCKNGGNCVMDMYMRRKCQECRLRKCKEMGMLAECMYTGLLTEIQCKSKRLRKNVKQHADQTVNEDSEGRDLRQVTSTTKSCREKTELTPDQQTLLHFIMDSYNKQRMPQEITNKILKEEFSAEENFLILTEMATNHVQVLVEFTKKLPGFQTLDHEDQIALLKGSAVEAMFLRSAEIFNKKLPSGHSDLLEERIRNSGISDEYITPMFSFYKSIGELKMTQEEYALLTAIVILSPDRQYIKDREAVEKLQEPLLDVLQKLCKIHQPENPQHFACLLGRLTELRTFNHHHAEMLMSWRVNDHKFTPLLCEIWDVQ
Chain of Vitamin D3 receptor (Homo sapiens) (P11473 whole entry, looked up): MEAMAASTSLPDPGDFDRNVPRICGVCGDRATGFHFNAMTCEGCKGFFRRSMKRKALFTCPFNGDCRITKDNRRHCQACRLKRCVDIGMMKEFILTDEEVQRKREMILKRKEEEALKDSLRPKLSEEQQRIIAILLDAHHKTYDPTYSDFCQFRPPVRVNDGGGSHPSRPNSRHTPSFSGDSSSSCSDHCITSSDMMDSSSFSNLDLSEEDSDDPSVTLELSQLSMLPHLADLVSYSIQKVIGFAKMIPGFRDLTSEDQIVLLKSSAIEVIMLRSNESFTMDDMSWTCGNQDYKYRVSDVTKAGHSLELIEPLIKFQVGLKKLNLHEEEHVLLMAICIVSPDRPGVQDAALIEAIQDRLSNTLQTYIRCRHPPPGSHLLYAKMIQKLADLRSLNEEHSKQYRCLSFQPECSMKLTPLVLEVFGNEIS
Chain of Peroxisome proliferator-activated receptor delta (Homo sapiens) (Q03181 whole entry, looked up): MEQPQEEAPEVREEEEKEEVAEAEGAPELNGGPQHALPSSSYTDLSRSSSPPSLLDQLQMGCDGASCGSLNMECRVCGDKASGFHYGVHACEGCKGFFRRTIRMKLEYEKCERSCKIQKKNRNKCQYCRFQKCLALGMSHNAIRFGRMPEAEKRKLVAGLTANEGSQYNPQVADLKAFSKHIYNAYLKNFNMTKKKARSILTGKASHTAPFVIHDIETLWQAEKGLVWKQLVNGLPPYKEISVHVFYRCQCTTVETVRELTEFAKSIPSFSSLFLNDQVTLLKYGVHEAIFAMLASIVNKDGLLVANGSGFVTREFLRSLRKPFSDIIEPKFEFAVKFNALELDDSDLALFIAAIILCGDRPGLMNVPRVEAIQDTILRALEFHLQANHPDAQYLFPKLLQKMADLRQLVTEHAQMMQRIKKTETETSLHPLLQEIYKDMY

CC(C)(C)NSc1nc2ccccc2s1
inactive: Potency [1] | Potency [2] | Potency [3] | Potency [4] | Potency [5] | Potency [6] | Potency [7] | Potency [8] | Potency [9] | Potency [10] | Potency [11] | Potency [12] | Potency [13]

O=C(O)c1cc(O)c2ccccc2c1O
active: Potency [7] 38.9 µM | Potency [9] 21.9 µM | Potency [11] 17.2 µM | Potency [12] 13.7 µM | Potency [13] 4.9 µM
inactive: Potency [2] | Potency [14] | Potency [5] | Potency [10]

C=CCCC(=O)/C=C/C1C(C)=CCCC1(C)C (stereo not drawn)
inactive: Potency [1] | Potency [2] | Potency [3] | Potency [15] | Potency [5] | Potency [6] | Potency [16] | Potency [8] | Potency [9] | Potency [10] | Potency [11] | Potency [13] | Potency [17] | Potency [18]

CC[N+](CC)(CC)CCOc1ccc(/C=C/c2ccccc2)cc1
inactive: Potency [1] | Potency [3] | Potency [15] | Potency [5] | Potency [7] | Potency [8] | Potency [9] | Potency [10] | Potency [11] | Potency [17]

O=C(O)CCN(C1(C(=O)NO)CCCC1)S(=O)(=O)c1ccc(Oc2ccc(F)cc2)cc1
inactive: Potency [1] | Potency [3] | Potency [5] | Potency [7] | Potency [8] | Potency [9] | Potency [10] | Potency [11] | Potency [13] | Potency [17]

CC(C)Cn1cnc2c(N)nc3ccccc3c21
inactive: Potency [1] | Potency [2] | Potency [3] | Potency [4] | Potency [14] | Potency [15] | Potency [19] | Potency [5] | Potency [6] | Potency [16] | Potency [7] | Potency [8] | Potency [9] | Potency [10] | activity, negative = cytotoxicity [11] -2.84% [at 19 µM] | activity change, negative = inhibition [12] 5.43% [at 19 µM] | viability change, negative = cytotoxic [13] 9.4% [at 15.8 µM] | activation [18] 13.7% [at 15.8 µM]

Cc1ccc(C)cc1
inactive: Potency [1] | Potency [2] | Potency [14] | Potency [15] | Potency [19] | Potency [7] | Potency [8] | Potency [9] | Potency [10] | Potency [12] | Potency [13] | Potency [17] | Potency [18]

Cc1c(C)c([N+](=O)[O-])c(C(C)(C)C)c([N+](=O)[O-])c1C
inactive: Potency [2] | Potency [3] | Potency [4] | Potency [15] | Potency [5] | Potency [9] | Potency [10] | Potency [11] | Potency [12] | Potency [13] | Potency [17]
